Results filed as inconclusive are left out. Calls of active or inactive are those of the source. How the source made its calls: active means hit-call score of the fitted dose curve at least 0.9, where 1 is the maximum; inconclusive means response in the unintended direction; inactive means score below 0.9.
How the values were obtained:
[1] = target: D(1A) dopamine receptor (Homo sapiens) (UniProt P21728); assay: NVS_GPCR_hDRD1: NovaScreen (NVS) G Protein-Coupled Receptor Assay for human Dopamine Receptor D1 (DRD1) (AID 2283269)
Method in brief: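 Radioligand displacement binding on membranes/protein extracted from HEK293 expressing human D1, cell-free; read 1 h after dosing by filter-based scintillation counting. Primary screen in duplicate at 25 uM, actives followed up in concentration series; signal loss versus DMSO baseline.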

[2] = target: human Opioid Receptor Delta 1 (Opiate D1), OPRD1 (gene 4985) (UniProt P41143); assay: NVS_GPCR_hOpiate_D1: NovaScreen (NVS) G Protein-Coupled Receptor Assay for human Opioid Receptor Delta 1 (Opiate D1) (AID 2283280)
Method in brief: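 Membrane preparations from CHO cells bearing the human receptor were incubated 1 h with test chemical, and bound radioligand was counted after filtration. Actives from 25 uM duplicate screening were retested in concentration-response.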

[3] = target: human Thromboxane A2 Receptor (TXA2), TBXA2R (gene 6915) (UniProt P21731); assay: NVS_GPCR_hTXA2: NovaScreen (NVS) G Protein-Coupled Receptor Assay for human Thromboxane A2 Receptor (TXA2) (AID 2283282);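 further: actives reduce bound radioligand signal relative to DMSO baseline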
Method in brief: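 Cell-free radioligand binding on membrane protein from human platelets; radioligand displacement read by filter-based scintillation counting after 1 h. Primary screen in duplicate at 25 uM, actives then run in concentration series; loss of signal versus DMSO.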

[4] = target: human Endothelin Receptor Type B (ETB), EDNRB (gene 1910) (UniProt P24530); assay: NVS_GPCR_hETB: NovaScreen (NVS) G Protein-Coupled Receptor Assay for human Endothelin Receptor Type B (ETB) (AID 2283267)
Method in brief: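 Filter-based scintillation readout of radioligand displacement, 4 h, using membranes from human astrocytoma cells. Actives from a 25 uM duplicate screen were retested in concentration-response (top 50 uM) relative to DMSO baseline.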

[5] = target: human Purinergic Receptor P2Y, P2RY1 (gene 5028) (UniProt P47900); assay: NVS_GPCR_hPY2: NovaScreen (NVS) G Protein-Coupled Receptor Assay for human Purinergic Receptor P2Y (AID 2283281)
Method in brief: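 Filtration scintillation readout of radioligand displacement on U937 extract, measured 1 h post-dosing. Single 25 uM duplicate screen, then singleton concentration series to 50 uM for chemicals passing threshold; DMSO as baseline.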

[6] = target: human Dopamine Receptor D2 (DRD2), DRD2 (gene 1813) (UniProt P14416); assay: NVS_GPCR_hDRD2s: NovaScreen (NVS) G Protein-Coupled Receptor Assay for human Dopamine Receptor D2 (DRD2) (AID 2283266)
Method in brief: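 Test compound (25 uM, duplicate in the primary screen; concentration series at follow-up) competed with radioligand for human DRD2 in CHO-derived membrane protein. Filter-based scintillation counting was done 1.5 hours after dosing, with loss of signal analysed against DMSO.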

[7] = target: Muscarinic acetylcholine receptor M1 (Homo sapiens) (UniProt P11229); assay: NVS_GPCR_hM1: NovaScreen (NVS) G Protein-Coupled Receptor Assay for human Muscarinic, M1 Receptor (AID 2283270)
Method in brief: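 Actives from a duplicate 25 uM single-point screen were retested in concentration series. Binding measured as displacement of a radioligand from CHO-derived receptor preparation, 1 h incubation, filtration and scintillation counting, analysed as signal loss against DMSO.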

[8] = target: Muscarinic acetylcholine receptor M3 (Homo sapiens) (UniProt P20309); assay: NVS_GPCR_hM3: NovaScreen (NVS) G Protein-Coupled Receptor Assay for human Muscarinic, M3 Receptor (AID 2283272)
Method in brief: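 Radioligand displacement binding on human M3 receptor in CHO-derived membranes, 1 h incubation, filter-based scintillation counting. Primary screen in duplicate at 25 uM; actives followed up in concentration series; loss of signal versus DMSO.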

[9] = target: Muscarinic acetylcholine receptor M2 (Homo sapiens) (UniProt P08172); assay: NVS_GPCR_hM2: NovaScreen (NVS) G Protein-Coupled Receptor Assay for human Muscarinic, M2 Receptor (AID 2283273)
Method in brief: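 CHO-expressed human M2 receptor preparation, competitive displacement of a radioligand read by filter-based scintillation counting after 1 h. Single 25 uM duplicate screen, then concentration-response follow-up of actives; DMSO baseline.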

[10] = target: human Muscarinic, M4 Receptor, CHRM4 (gene 1132) (UniProt P08173); assay: NVS_GPCR_hM4: NovaScreen (NVS) G Protein-Coupled Receptor Assay for human Muscarinic, M4 Receptor (AID 2283274)
Method in brief: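 Filter-based scintillation counting of radioligand bound to CHO-expressed human M4 preparations after 1 h; loss of signal fitted versus DMSO. Initial duplicate testing at 25 uM, concentration-response follow-up for actives.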

[11] = target: Muscarinic acetylcholine receptor M5 (Homo sapiens) (UniProt P08912); assay: NVS_GPCR_hM5: NovaScreen (NVS) G Protein-Coupled Receptor Assay for human Muscarinic, M5 Receptor (AID 2283275)
Method in brief: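 Chemicals passing a primary duplicate screen at 25 uM were run as singleton concentration series, maximum 50 uM. Displacement of a specific radioligand from CHO-extracted receptor was read by filter scintillation after 1 h, relative to DMSO.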

[12] = target: human Neurokinin, NK2 Receptor, TACR2 (gene 6865) (UniProt P21452); assay: NVS_GPCR_hNK2: NovaScreen (NVS) G Protein-Coupled Receptor Assay for human Neurokinin, NK2 Receptor (AID 2283278);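 further: actives reduce bound radioligand signal relative to DMSO baseline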
Method in brief: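 Radioligand binding on membranes from CHO cells expressing receptor, filter-based scintillation read 4 h after dosing. Initial duplicate screen at 25 uM, actives in concentration series; loss of signal versus DMSO.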

[13] = target: human Histamine 1 Receptor (H1), HRH1 (gene 3269) (UniProt P35367); assay: NVS_GPCR_hH1: NovaScreen (NVS) G Protein-Coupled Receptor Assay for human Histamine 1 Receptor (H1) (AID 2283268)
Method in brief: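 Filter-based scintillation detection of radioligand binding to human H1, 1 h incubation; chemicals screened in duplicate at 25 uM, then concentration-response; signal loss relative to DMSO taken as activity.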

[14] = target: human Orphanin, Opioid Related Nociceptin Receptor 1 (ORL1), OPRL1 (gene 4987) (UniProt P41146); assay: NVS_GPCR_hORL1: NovaScreen (NVS) G Protein-Coupled Receptor Assay for human Orphanin, Opioid Related Nociceptin Receptor 1 (ORL1) (AID 2283283)
Method in brief: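 Cell-free binding using HEK293-derived receptor protein: radioligand displacement measured by filter scintillation 1 hour after dosing. Primary testing at 25 uM in duplicate, followed by singleton concentration series up to 50 uM; DMSO served as negative control.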

Measured: AC50

Chain of human Neurokinin, NK2 Receptor, TACR2 (gene 6865) (P21452 whole entry, looked up): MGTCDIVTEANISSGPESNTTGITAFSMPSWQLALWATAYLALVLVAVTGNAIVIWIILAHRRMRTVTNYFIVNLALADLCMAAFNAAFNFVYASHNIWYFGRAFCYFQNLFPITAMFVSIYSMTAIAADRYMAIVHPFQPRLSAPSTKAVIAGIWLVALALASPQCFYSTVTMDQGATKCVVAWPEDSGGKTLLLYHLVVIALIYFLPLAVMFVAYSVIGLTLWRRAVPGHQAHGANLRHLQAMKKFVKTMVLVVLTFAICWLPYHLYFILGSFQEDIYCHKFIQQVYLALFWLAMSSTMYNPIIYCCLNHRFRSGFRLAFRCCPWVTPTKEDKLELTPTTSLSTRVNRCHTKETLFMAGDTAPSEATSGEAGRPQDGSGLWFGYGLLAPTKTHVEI
Chain of D(1A) dopamine receptor (Homo sapiens) (P21728 whole entry, looked up): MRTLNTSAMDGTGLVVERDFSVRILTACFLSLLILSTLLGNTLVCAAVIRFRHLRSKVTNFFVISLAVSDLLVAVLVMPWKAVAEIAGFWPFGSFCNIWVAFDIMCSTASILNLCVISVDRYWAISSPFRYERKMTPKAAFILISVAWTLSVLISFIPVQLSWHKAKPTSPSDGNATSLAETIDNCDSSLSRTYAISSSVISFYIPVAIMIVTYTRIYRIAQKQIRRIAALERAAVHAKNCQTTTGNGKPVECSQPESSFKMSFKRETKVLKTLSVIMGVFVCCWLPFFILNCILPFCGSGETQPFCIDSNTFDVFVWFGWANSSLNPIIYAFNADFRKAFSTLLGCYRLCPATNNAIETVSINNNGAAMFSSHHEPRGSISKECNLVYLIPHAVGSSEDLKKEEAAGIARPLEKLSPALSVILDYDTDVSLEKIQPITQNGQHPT
Chain of human Opioid Receptor Delta 1 (Opiate D1), OPRD1 (gene 4985) (P41143 whole entry, looked up): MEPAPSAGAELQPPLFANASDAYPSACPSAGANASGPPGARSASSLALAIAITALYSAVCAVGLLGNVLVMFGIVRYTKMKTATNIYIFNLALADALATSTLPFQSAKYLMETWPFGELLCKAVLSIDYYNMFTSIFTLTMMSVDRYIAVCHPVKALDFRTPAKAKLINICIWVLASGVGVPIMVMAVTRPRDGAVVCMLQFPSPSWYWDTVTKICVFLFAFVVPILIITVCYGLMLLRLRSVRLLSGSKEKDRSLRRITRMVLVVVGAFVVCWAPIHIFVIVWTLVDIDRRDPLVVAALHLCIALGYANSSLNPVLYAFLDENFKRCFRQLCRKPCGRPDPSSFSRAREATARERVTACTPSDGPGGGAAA
Chain of Muscarinic acetylcholine receptor M5 (Homo sapiens) (P08912 whole entry, looked up): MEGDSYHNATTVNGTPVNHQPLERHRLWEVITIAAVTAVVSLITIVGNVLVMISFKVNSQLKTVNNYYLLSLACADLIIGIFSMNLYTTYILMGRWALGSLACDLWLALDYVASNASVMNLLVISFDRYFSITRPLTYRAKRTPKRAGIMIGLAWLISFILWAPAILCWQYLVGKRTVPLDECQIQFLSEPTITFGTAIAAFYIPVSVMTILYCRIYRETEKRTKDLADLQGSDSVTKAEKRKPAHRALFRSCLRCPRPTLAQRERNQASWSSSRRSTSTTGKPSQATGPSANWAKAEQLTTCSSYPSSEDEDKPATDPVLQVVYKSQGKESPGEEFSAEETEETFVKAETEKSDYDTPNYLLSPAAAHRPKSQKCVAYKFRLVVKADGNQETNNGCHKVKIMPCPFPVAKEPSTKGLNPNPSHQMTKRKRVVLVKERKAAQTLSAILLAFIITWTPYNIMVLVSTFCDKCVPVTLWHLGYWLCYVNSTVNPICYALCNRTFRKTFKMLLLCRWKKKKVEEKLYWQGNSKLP
Chain of human Dopamine Receptor D2 (DRD2), DRD2 (gene 1813) (P14416 whole entry, looked up): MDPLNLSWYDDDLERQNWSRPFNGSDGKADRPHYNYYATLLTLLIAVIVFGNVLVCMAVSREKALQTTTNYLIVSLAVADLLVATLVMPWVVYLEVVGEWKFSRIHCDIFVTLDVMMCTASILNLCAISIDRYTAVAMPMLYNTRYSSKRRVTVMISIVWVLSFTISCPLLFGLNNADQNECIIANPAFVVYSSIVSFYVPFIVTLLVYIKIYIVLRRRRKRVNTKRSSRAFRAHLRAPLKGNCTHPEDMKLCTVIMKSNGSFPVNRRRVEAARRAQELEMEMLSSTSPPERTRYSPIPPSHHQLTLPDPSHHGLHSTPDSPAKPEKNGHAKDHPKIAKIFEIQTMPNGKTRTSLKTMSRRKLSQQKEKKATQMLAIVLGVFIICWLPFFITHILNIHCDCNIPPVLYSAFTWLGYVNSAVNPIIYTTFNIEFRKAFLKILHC
Chain of human Histamine 1 Receptor (H1), HRH1 (gene 3269) (P35367 whole entry, looked up): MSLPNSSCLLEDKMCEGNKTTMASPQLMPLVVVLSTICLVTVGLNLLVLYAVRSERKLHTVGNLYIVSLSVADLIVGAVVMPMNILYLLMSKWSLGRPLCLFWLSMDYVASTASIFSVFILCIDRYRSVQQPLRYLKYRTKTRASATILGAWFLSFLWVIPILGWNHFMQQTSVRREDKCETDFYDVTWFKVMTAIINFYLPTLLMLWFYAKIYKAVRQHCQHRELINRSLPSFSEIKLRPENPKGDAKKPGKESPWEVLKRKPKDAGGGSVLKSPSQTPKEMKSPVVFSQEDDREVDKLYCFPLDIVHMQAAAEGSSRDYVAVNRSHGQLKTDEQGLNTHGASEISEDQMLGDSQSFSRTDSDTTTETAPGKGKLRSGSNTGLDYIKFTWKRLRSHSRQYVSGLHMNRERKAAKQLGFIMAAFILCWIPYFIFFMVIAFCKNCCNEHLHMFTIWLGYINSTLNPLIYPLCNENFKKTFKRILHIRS
Chain of Muscarinic acetylcholine receptor M1 (Homo sapiens) (P11229 whole entry, looked up): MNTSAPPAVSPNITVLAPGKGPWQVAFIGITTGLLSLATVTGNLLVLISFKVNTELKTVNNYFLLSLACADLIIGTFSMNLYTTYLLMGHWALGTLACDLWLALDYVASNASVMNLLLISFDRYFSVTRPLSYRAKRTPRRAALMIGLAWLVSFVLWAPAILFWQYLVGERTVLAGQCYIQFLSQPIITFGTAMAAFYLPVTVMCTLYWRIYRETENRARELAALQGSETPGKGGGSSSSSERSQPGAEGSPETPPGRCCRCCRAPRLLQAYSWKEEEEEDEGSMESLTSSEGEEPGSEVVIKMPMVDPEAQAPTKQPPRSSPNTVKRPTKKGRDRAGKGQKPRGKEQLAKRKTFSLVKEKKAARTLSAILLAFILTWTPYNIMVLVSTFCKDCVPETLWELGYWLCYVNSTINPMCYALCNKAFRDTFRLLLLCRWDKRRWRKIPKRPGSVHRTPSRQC
Chain of human Muscarinic, M4 Receptor, CHRM4 (gene 1132) (P08173 whole entry, looked up): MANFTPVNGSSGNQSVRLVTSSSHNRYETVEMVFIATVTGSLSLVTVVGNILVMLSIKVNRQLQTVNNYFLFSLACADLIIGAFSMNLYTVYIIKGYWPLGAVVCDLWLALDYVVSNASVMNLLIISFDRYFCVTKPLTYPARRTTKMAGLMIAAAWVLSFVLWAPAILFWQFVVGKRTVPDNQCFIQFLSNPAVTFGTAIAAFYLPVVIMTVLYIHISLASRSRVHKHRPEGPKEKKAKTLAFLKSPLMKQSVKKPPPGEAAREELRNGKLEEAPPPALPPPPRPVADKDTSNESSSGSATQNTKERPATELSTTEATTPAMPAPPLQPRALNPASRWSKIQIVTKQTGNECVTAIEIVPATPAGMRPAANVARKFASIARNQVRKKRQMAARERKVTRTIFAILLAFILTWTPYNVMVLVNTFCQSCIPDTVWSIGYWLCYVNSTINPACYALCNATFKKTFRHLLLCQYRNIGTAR
Chain of Muscarinic acetylcholine receptor M3 (Homo sapiens) (P20309 whole entry, looked up): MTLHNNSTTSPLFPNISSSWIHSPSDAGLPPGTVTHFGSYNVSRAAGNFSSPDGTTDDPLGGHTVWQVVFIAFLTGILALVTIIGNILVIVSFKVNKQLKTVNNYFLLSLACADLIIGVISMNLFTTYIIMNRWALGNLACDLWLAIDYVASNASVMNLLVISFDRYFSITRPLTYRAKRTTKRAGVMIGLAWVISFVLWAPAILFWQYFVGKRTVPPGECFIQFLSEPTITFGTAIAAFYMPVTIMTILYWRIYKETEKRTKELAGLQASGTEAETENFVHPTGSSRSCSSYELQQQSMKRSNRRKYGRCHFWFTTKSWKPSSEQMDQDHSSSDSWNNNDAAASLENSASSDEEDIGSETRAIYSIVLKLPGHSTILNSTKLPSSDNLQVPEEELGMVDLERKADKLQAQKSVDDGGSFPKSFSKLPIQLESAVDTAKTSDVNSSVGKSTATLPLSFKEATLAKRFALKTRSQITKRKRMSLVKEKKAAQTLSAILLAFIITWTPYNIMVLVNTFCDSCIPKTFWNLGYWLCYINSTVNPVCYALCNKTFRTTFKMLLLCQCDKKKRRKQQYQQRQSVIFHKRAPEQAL
Chain of human Purinergic Receptor P2Y, P2RY1 (gene 5028) (P47900 whole entry, looked up): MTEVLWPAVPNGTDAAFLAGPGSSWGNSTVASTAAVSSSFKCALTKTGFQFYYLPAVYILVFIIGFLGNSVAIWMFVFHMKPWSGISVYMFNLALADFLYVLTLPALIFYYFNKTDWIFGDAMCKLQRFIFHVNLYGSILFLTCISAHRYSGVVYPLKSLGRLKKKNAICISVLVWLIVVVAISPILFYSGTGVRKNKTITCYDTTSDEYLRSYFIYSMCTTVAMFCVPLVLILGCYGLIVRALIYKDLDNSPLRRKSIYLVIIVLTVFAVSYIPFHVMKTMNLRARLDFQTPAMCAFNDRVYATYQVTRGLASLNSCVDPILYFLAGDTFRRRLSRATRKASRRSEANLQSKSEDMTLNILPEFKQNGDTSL
Chain of human Thromboxane A2 Receptor (TXA2), TBXA2R (gene 6915) (P21731 whole entry, looked up): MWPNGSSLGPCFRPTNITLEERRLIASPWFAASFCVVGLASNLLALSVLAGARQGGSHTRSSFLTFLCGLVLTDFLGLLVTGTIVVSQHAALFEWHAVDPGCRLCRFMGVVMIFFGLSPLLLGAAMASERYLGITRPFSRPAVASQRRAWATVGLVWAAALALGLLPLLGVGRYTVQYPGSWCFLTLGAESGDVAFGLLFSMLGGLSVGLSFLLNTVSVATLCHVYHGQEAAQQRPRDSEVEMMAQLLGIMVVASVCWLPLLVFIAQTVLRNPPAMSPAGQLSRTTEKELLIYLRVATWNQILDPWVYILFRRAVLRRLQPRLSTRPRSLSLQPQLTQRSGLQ

O=C1OC(c2ccc(O)cc2)(c2ccc(O)cc2)c2ccccc21
active: [1] 4.96 µM | [2] 6.64 µM | [3] 0.454 µM

NCCOCCOCCN
inactive: [4]

CS(=O)(=O)c1ccc([C@@H](C[C@H]2CCC(=O)C2)C(=O)Nc2cnccn2)cc1Cl
inactive: [5]

CN(C)C(=O)NC1(c2ccccc2)CCN(CCC[C@]2(c3ccc(Cl)c(Cl)c3)CCCN(C(=O)c3ccccc3)C2)CC1
inactive: [2]
active: [6] 4 µM | [7] 2.02 µM | [8] 3.84 µM | [9] 2.41 µM | [10] 3.46 µM | [11] 2.01 µM | [12] 0.164 µM

O=C(N[C@@H](c1ccccc1)[C@@H]1CCCCN1)c1cccc(C(F)(F)F)c1Cl
active: [1] 12.1 µM | [11] 25 µM | [12] 17.8 µM
inactive: [6] | [13]

CCCCCCCCCCCCCCOS(=O)(=O)O
active: [6] 15.1 µM | [13] 28.1 µM | [1] 5.18 µM | [7] 25 µM | [8] 25 µM | [10] 31.9 µM | [11] 16.5 µM | [12] 46.3 µM | [2] 8.07 µM | [5] 10.3 µM | [3] 7.59 µM | [14] 16.3 µM

S=c1[nH]c2ccccc2s1
inactive: [12]
